Records with an inconclusive call do not appear. Active and inactive are the calls of the source. The calls were made as follows, unless noted: active = hit-call score of the fitted dose curve at least 0.9, where 1 is the maximum; inactive = score below 0.9.

A short description of experiment [1]: Tanguay_ZF_120hpf_MUSC: Oregon State University Tanguay Lab 120 Hour Post-fertilization zebrafish Assay for Muscle Malformation (AID 2284401). In outline:
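Scored as a binary brightfield endpoint at 120 hpf, fitted versus DMSO. Single dechorionated wild-type (Tropical 5D) zebrafish embryos per well, statically exposed at 28C from 6 hpf onward with final DMSO 0.64%.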

The nature of experiment [2]: UKN5_HCS_SBAD2_cell_viability: Viability Assessment in the University of Konstanz (UKN) Leist Lab Neurite Outgrowth Assay in human iPSC-derived immature Dorsal Root Ganglia Neurons (UKN5) (AID 2284056). In outline: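 iPSC-derived immature peripheral neurons (SBAD2) seeded on Matrigel with CHIR99021, SU5402 and DAPT, dosed 1 h later for 24 h. Viability from Hoechst H-33342 and calcein-AM live staining, high-content imaging; bidirectional fit versus DMSO.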

Experiment [3] can be described thus: UKN5_HCS_SBAD2_neurite_outgrowth: University of Konstanz (UKN) Leist Lab Neurite Outgrowth Assay in human iPSC-derived immature Dorsal Root Ganglia Neurons (UKN5) (AID 2284070). The settings on record: actives raise or lower the signal. In outline: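 Neurite area from calcein-AM high-content images after 24 h exposure (staining included), with H-33342 for viability, fitted both directions against DMSO. Cells: thawed immature SBAD2 peripheral neurons, 100.000 cells/cm2, with CHIR99021, SU5402, DAPT; dosing 1 h after seeding.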

Experiment [4] in a line: UKN4_HCS_LUHMES_neurite_outgrowth: University of Konstanz (UKN) Leist Lab Neurite Outgrowth Assay in human LUHMES cells (UKN4) (AID 2284206). The settings on record: actives raise or lower the signal. In outline: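 After 24 h compound treatment beginning shortly after replating of 2-day-differentiated LUHMES cells, calcein-AM and H-33342 live staining allowed high-content imaging of neurite area and viability. Fitted bidirectionally against DMSO.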

Experiment [5] in a line: IUF_NPC1a_proliferation_area_72hr: Leibniz Research Institute for Environmental Medicine (IUF) 72-hour Neural Progenitor Cell Proliferation Area Assay (NPC1a) (AID 2284208). In outline: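 Proliferation read as increase in sphere area by phase-contrast imaging over 72 h continuous compound exposure (no renewal) of hNPC spheres grown with EGF/FGF at 37C, 5% CO2. Growth-factor withdrawal served as positive control; DMSO as baseline.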

A short description of experiment [6]: IUF_NPC1_viability_72hr: Viability Assessment at 72 hours in the Leibniz Research Institute for Environmental Medicine (IUF) Neural Progenitor Cell Proliferation Assay (NPC1) (AID 2284209). In outline: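 Viability was measured by resazurin-to-resorufin fluorescence (alamar blue) after 72 h of continuous exposure without compound renewal. Each well held one hNPC sphere (gestational week 16-19 fetal cortex, 0.25-0.35 mm) cultured in EGF/FGF proliferation medium at 37C and pH 7.2-7.6.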

Experiment [7] can be described thus: UKN4_HCS_LUHMES_cell_viability: Viability Assessment in the University of Konstanz (UKN) Leist Lab Neurite Outgrowth Assay in human LUHMES cells (UKN4) (AID 2284232). In outline:
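Viability was read by high-content imaging of calcein-AM/H-33342-stained cells after 24 h toxicant exposure, staining included. Cells: human LUHMES on day 2 of dopaminergic differentiation, dosed shortly after attachment; DMSO baseline, bidirectional curve fitting.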

A short description of experiment [8]: UKN2_HCS_IMR90_cell_viability: Viability Assessment in the University of Konstanz (UKN) Leist Lab Neural Crest Cell Migration Assay in human induced IMR90 Pluripotent Stem Cells (UKN2) (AID 2284233).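 Also: cells exposed to compound for 24 h after a 24 h migration phase.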 In outline:
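After calcein-AM/Hoechst staining, viability is quantified by high-content fluorescence imaging, relative to DMSO, in iPSC (IMR90)-derived neural crest cells. Exposure lasts 24 h, starting after a 24 h migration period on PLO/laminin/fibronectin coating.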

Experiment [9] in a line: IUF_NPC2c_oligodendrocyte_migration_120hr: Leibniz Research Institute for Environmental Medicine (IUF) 120-hour Neural Progenitor Cell Migration Assay for Oligodendrocyte Migration (NPC2c) (AID 2284297).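 Also: O4-positive oligodendrocyte migration distance divided by radial glia migration distance.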 In outline: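 Exposure runs 5 days from differentiation onset at 37C, seven concentrations plus solvent control, DMSO at most 0.1%, applied to primary hNPC spheres on laminin. After fixation, O4 immunostaining gives oligodendrocyte distance from the sphere core, relative to radial glia migration.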

Experiment [10] is described as follows: IUF_NPC2a_radial_glia_migration_120hr: Leibniz Research Institute for Environmental Medicine (IUF) 120-hour Neural Progenitor Cell Migration Assay for Radial Glia Migration (NPC2a) (AID 2284298). In outline: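 Migration distance in um, sphere core edge to migration-area edge, derived by nuclei-density algorithm from Hoechst images after 120 h compound exposure. Primary hNPC spheres differentiated on poly-D-lysine/laminin in N2 medium, 37C; medium half-replaced day 3.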

Experiment [11] is described as follows: IUF_NPC2b_neuronal_migration_120hr: Leibniz Research Institute for Environmental Medicine (IUF) 120-hour Neural Progenitor Cell Migration Assay for Neuron Migration (NPC2b) (AID 2284300). In outline:
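TUBB3-positive neurons are imaged after 120 h of differentiation, and their mean distance from the sphere edge is normalised to radial glia migration. Single 0.3 mm fetal hNPC spheres on poly-D-lysine/laminin received 7 compound concentrations, ≤0.1% DMSO, refreshed at day 3.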

Experiment [12] in a line: IUF_NPC3_neuronal_differentiation_120hr: Leibniz Research Institute for Environmental Medicine (IUF) 120-hour Neuronal Differentiation Assay (NPC3) (AID 2284301). In outline: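 Value is percent TUBB3-positive neurons among Hoechst-stained nuclei in the migration area, scored by trained CNN after 120 h differentiation. Primary hNPC spheres on poly-D-lysine/laminin, N2 medium, continuous dosing from day 0, half-refeed day 3; DMSO reference.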

Experiment [13] is described as follows: IUF_NPC4_neurite_length_120hr: Leibniz Research Institute for Environmental Medicine (IUF) 120-hour Neuronal Morphology Assay for Neurite Length (NPC4) (AID 2284302). In outline:
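Neurite length, the mean in um across TUBB3-stained neurons, is derived by skeletonization of high-content images after 120 h differentiation. Compound exposure, 7 concentrations plus solvent control, ran from plating of hNPC spheres on poly-D-lysine/laminin, with medium half-replaced on day 3.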

Experiment [14] in a line: IUF_NPC5_oligodendrocyte_differentiation_120hr: Leibniz Research Institute for Environmental Medicine (IUF) 120-hour Oligodendrocyte Differentiation Assay (NPC5) (AID 2284304; active = hit-call score of the fitted dose curve at least 0.9, where 1 is the maximum;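 also: primary human fetal neural progenitor spheres plated to migrate and differentiate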). In outline:
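Oligodendrocyte differentiation scored as O4-positive cells, found by CNN image analysis, as percent of Hoechst-stained nuclei in the migration area. Scoring followed 5 days of exposure of plated hNPC neurospheres differentiating in DMEM/F12 N2 medium at 37C, with compound refreshed at day 3.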

A short description of experiment [15]: IUF_NPC4_neurite_area_120hr: Leibniz Research Institute for Environmental Medicine (IUF) 120-hour Neuronal Morphology Assay for Neurite Area (NPC4) (AID 2284305; active = hit-call score of the fitted dose curve at least 0.9, where 1 is the maximum). In outline: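 Neurite area (pixels, nuclei excluded) of TUBB3-positive neurons from hNPC spheres differentiating 5 days under continuous exposure at 37 C, 5% CO2. High-content imaging; loss of signal versus DMSO control across 7 concentrations.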

A short description of experiment [16]: IUF_NPC2-5_cytotoxicity_72hr: Cytotoxicity Assessment at 72 hours in the Leibniz Research Institute for Environmental Medicine (IUF) Neural Progenitor Cell Migration and Differentiation Assay for Cytotoxicity (NPC2-5) (AID 2284306; active = hit-call score of the fitted dose curve at least 0.9, where 1 is the maximum;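 also: LDH release into supernatant measured by resorufin fluorescence marking membrane damage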). In outline: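 Membrane-integrity cytotoxicity at 72 h, read as LDH-driven resorufin fluorescence in supernatant. hNPC spheres from fetal cortex differentiate on coated plates in N2 medium, 37C, 5% CO2; seven serial compound concentrations plus solvent control (DMSO ≤0.1%).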

The nature of experiment [17]: IUF_NPC2-5_cytotoxicity_120hr: Cytotoxicity Assessment at 120 hours in the Leibniz Research Institute for Environmental Medicine (IUF) Neural Progenitor Cell Migration and Differentiation Assay (NPC2-5) (AID 2284307; active = hit-call score of the fitted dose curve at least 0.9, where 1 is the maximum). In outline:
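Membrane-integrity loss measured as LDH activity in medium supernatant via resazurin-to-resorufin fluorescence after 120 h exposure. hNPC spheres from GW 16-19 fetal cortex differentiated on poly-D-lysine/laminin, 37C, medium half-refreshed day 3; seven concentrations, DMSO max 0.1%.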

A short description of experiment [18]: IUF_NPC2-5_cell_number_120hr: Cell Number Assessment at 120 hours in the Leibniz Research Institute for Environmental Medicine (IUF) Neural Progenitor Cell Migration and Differentiation Assay (NPC2-5) (AID 2284308).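 Also: count of Hoechst-stained nuclei in migration zone around plated human neural progenitor spheres.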 In outline: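 Counting of all Hoechst-stained nuclei in the migration area at 120 h, versus DMSO control. Primary hNPC spheres differentiated on poly-D-lysine/laminin in N2 medium at 37C, dosed from day 0 (7 concentrations, DMSO ≤0.1%), half-refed day 3.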

Experiment [19] is described as follows: IUF_NPC2-5_viability_120hr: Viability Assessment at 120 hours in the Leibniz Research Institute for Environmental Medicine (IUF) Neural Progenitor Cell Migration and Differentiation Assay (NPC2-5) (AID 2284312). In outline:
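Alamar blue resorufin fluorescence read after 5 days of differentiation, with compound present from day 0 and replenished at day 3. Primary hNPC spheres on laminin-coated plates, 37C; seven concentrations plus solvent control, fitted against DMSO.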

The nature of experiment [20]: IUF_NPC1_cytotoxicity_72hr: Cytotoxicity Assessment at 72 hours in the Leibniz Research Institute for Environmental Medicine (IUF) Neural Progenitor Cell Proliferation Assay (NPC1) (AID 2284332; active = hit-call score of the fitted dose curve at least 0.9, where 1 is the maximum;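 also: rising LDH signal means more cytotoxicity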). In outline:
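Cytotoxicity by LDH membrane-integrity assay on medium supernatants, fluorescence via resazurin reduction, after 3-day single exposure of primary hNPC spheres at 37C, pH 7.2-7.6 with growth factors. Fitted upward against baseline.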

For `OCC(F)(F)C(F)(F)C(F)(F)C(F)(F)C(F)(F)C(F)(F)CO`, the call in experiment [1] was inactive.
Same read-out and setting: the entry for `C=CC(=O)OCCC(F)(F)C(F)(F)C(F)(F)C(F)(F)C(F)(F)C(F)(F)C(F)(F)C(F)(F)F` is “inactive”.
Turning to `CC1(C)C(C=C(Cl)Cl)[C@H]1C(=O)O[C@H](C#N)c1cccc(Oc2ccccc2)c1` (stereo partly specified), the call in [2], in experiment [3], in experiment [4], in [5], in [6] and in [7] was inactive. In addition, the outcome in [8], in [9], in experiment [10], in experiment [11], in experiment [12] and in [13] was inactive. Also, the compound was called inactive in [15], in experiment [16], in experiment [17], in [18], in experiment [19] and in experiment [20]. Further, in [14], the AC50 was 1000 nM (active).

The record behind these values is PubChem BioAssay (EPA / NIEHS).
